Each structure is given as a SMILES string. Compounds without any hit were thinned out: in the full panel of roughly 83,000, 20% have a hit.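 Method: cells in 96-well plates; compound added at one concentration; 48 h incubation; percent growth measured; values under 10 scored active.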 A number with no mark means an inactive call. Active and inactive are the calls of the source.

Common to all, as to assay: NCI-60 one-dose screen, 48 h (100 = growth as untreated, 0 = no growth, -100 = all killed)
What all share (details): 10 µM unless noted

Experiment [1] deals with SK-MEL-2 melanoma.
Experiment [2] has as its system EKVX NSCLC.
Experiment [3] has as its system SN12C renal.
In experiment [4] the test system is UO-31 renal.
Experiment [5] relates to TK-10 renal.
Experiment [6] has as its system ACHN renal.
For experiment [7], the system named is CAKI-1 renal.
The test system of experiment [8] is A498 renal.
The test system of experiment [9] is SR leukemia.
For experiment [10], the system named is OVCAR-8 ovarian.
Experiment [11] relates to OVCAR-5 ovarian.
For experiment [12], the system named is SK-OV-3 ovarian.
In experiment [13] the test system is IGROV1 ovarian.
Experiment [14] relates to OVCAR-3 ovarian.
Experiment [15] relates to HS 578T breast.
Experiment [16] deals with NCI/ADR-RES ovarian.
The subject of experiment [17] is CCRF-CEM leukemia.
Experiment [18] deals with MOLT-4 leukemia.
Experiment [19] relates to RPMI-8226 leukemia.
For experiment [20], the system named is OVCAR-4 ovarian.

Consider `COC(=O)CSc1ccc(Cl)cc1`, for which the growth in [1] was 104%; in [2], 101%; in experiment [3], 121%; in experiment [4], 93.3%; in experiment [5], 104%; in [6] it was 104%. The growth in experiment [7] was 95.1%; in experiment [8], 79.9%; in experiment [9], 78%; in experiment [10] it was 106%; in [11] it was 107%; in [12], 102%. The growth was 93.9% in experiment [13], 122% in experiment [14], 108% in experiment [15] and 115% in experiment [16].
In the case of `CO[C@H](C(=O)[C@@H](O)[C@@H](C)O)[C@@H]1Cc2cc3cc(O[C@H]4C[C@@H](O[C@H]5C[C@@H](O)[C@H](O)C(C)O5)[C@H](O)C(C)O4)c(C)c(O)c3c(O)c2C(=O)[C@H]1O[C@H]1C[C@@H](O[C@H]2C[C@@H](O[C@H]3C[C@](C)(O)C(=O)C(C)O3)[C@@H](O)C(C)O2)[C@H](O)C(C)O1` (stereo partly drawn), the growth was -57.6% (active) in [1]; 0.189% (active) in [2]; 13.6% in experiment [3]; -11.3% (active) in experiment [4]; -10.9% (active) in experiment [5]; 2.84% (active) in [6]. For the same compound, the growth in [7] is 1.12% (active); in experiment [17], 10.3%; in experiment [18], 1.04% (active); in experiment [9], 8.44% (active); in experiment [19], -21% (active); in experiment [10], 2.48% (active). The growth is 13.1% in experiment [11]; 8.45% (active) in experiment [20]; 9.52% (active) in [12]; 12.2% in experiment [13]; -12.5% (active) in [14]; -13.8% (active) in [15]. The growth in experiment [16] was 76%.
Turning to `CCOC(=O)c1ccc2c(c1)[n+](=O)c(C(=O)c1ccc3ccccc3c1)c(C(F)(F)F)n2[O-]`, the growth is -83.5% (active) in experiment [1]; -56.8% (active) in experiment [2]; -99.2% (active) in experiment [3]; -96% (active) in experiment [4]; -89.7% (active) in experiment [5]; -100% (active) in experiment [6]. In addition, the growth was -93.8% (active) in experiment [7]; -62.4% (active) in experiment [8]; -66.8% (active) in [19]; 3.25% (active) in [10]; -98.5% (active) in experiment [11]; -65.8% (active) in [20]. For the same compound, the growth in experiment [12] was -100% (active); in [13] it was -82.9% (active); in experiment [15], -45.7% (active); in experiment [16], -86.4% (active).
With `O/N=C1\c2ccccc2-c2ccc(Br)cc21`, the growth was 115% in experiment [1]; 88.6% in experiment [2]; 101% in [3]; 81.6% in [4]; 108% in [5]; 94.2% in experiment [6]. The growth in experiment [7] was 91.6%; in experiment [17] it was 71.8%; in experiment [18], 89.2%; in [9] it was 102%; in experiment [19], 105%; in [10] it was 105%. The growth was 113% in experiment [11]; 104% in experiment [20]; 113% in experiment [12]; 116% in experiment [13]; 118% in experiment [14]; 158% in [15]. The growth in [16] was 115%.
As to `O=C1OCC2=C1C(c1ccccc1)c1cc3c(cc1N2CCO)OCO3` (stereo not drawn), the growth is 14.6% in experiment [1]; 35.4% in experiment [2]; 39% in experiment [3]; 43.9% in experiment [4]; 63.4% in [5]; 36.5% in [6]. Further, the growth in experiment [7] is 35.8%; in experiment [8], 6.06% (active); in experiment [19], 46.4%; in experiment [10], 63.3%; in [11], 46.8%; in [20], 52%. For the same compound, the growth was 6.79% (active) in [12]; 39.5% in experiment [13]; 3.99% (active) in [14]; 23.1% in experiment [15]; -20.4% (active) in experiment [16].
With `Cc1ccc(NC(=O)c2cc(NCc3cc(O)ccc3O)ccc2O)cc1`, the growth in [1] is 82.8%; in [2], 98.7%; in experiment [3], 86.1%; in [4], 58%; in [5], 102%; in experiment [6], 100%. Moreover, the growth is 107% in [7]; 26.4% in experiment [17]; 69.7% in experiment [18]; 20.3% in [9]; 20.2% in experiment [19]; 81.8% in experiment [10]. The growth in experiment [11] is 125%; in experiment [20] it was 89.1%; in experiment [12] it was 98.6%; in experiment [13], 97.9%; in experiment [14], 71%; in experiment [15] it was 86.4%. Besides, the growth in [16] is 95.8%.
In the case of `COc1ccc(CNc2c3ccccc3nc3ccc(OC)cc23)cc1`, the growth in [1] is 40.9%; in [2], 24.2%; in [3], 20.8%; in experiment [4], 6.24% (active); in experiment [5], 33.6%; in experiment [6], 10.2%. Further, the growth in experiment [7] was 19.9%; in experiment [17] it was 19.4%; in experiment [18], -0.147% (active); in experiment [9], -15.5% (active); in experiment [19], -47.7% (active); in experiment [10] it was 25.4%. Also, the growth in experiment [11] is 30.7%; in experiment [20], 18.4%; in [12], 47.2%; in experiment [13], 11.2%; in experiment [14] it was 40.4%; in [15] it was 25.9%. Moreover, in experiment [16], the growth was 16.2%.
Regarding `O=C(/C=C/c1ccco1)c1ccccc1O`, the growth was 108% in experiment [1]; 104% in experiment [2]; 102% in experiment [3]; 87.5% in experiment [4]; 122% in experiment [5]; 102% in experiment [6]. In addition, the growth was 99.3% in experiment [7]; 76.5% in experiment [17]; 118% in experiment [18]; 92.4% in [19]; 104% in experiment [10]; 101% in experiment [11]. Moreover, the growth in [12] was 115%; in [13], 104%; in experiment [14], 97%; in experiment [15], 120%; in experiment [16] it was 97.7%.
In the case of `O=C1/C(=C/c2ccccc2)SC(=Nc2ccccc2)N1Nc1ccccc1`, the growth in experiment [1] is -25.2% (active); in experiment [2], 18.9%; in experiment [3] it was -58.3% (active); in experiment [4], 14.8%; in [5], 31.4%; in experiment [6], 10%. Moreover, the growth in [7] is 17.1%; in experiment [17], 6.81% (active); in [18], -1.49% (active); in experiment [9] it was -20.1% (active); in experiment [19], -37.4% (active); in experiment [10], 24.5%. Moreover, the growth in [11] is 22.3%; in [20], 8.26% (active); in experiment [12], 10.5%; in [13], 22.7%; in [14], -5.68% (active); in experiment [15], 35.1%. Besides, the growth in experiment [16] was 8.98% (active).
Take `Cc1ccc(C(=O)CC(=O)C(F)(F)C(F)(F)C(F)(F)F)s1`: the growth in experiment [1] is 113%; in experiment [2] it was 94.6%; in experiment [3] it was 96.4%; in experiment [4], 74.9%; in [5] it was 118%; in experiment [6], 110%. In addition, the growth in experiment [7] is 99.2%; in experiment [17], 103%; in experiment [18], 109%; in experiment [9] it was 99.5%; in [19], 102%; in [10] it was 104%. Besides, the growth in [11] is 96.1%; in [20], 112%; in experiment [12], 104%; in experiment [13], 108%; in [14], 107%; in [15], 105%.
As for `O=C(CCCCCCN1CC(=O)N2[C@@H](c3ccc(Cl)c(Cl)c3)c3[nH]c4ccccc4c3C[C@H]2C1=O)NO`, the growth was 79.9% in experiment [1]; 64.6% in experiment [2]; 60.8% in experiment [3]; 57% in experiment [4]; 40.3% in experiment [5]; 70.2% in experiment [6]. Also, the growth in experiment [7] is 48.7%; in experiment [17] it was 7.73% (active); in experiment [18], 8.86% (active); in experiment [9], 7.56% (active); in experiment [19], 6.04% (active); in [10], 50.3%. Moreover, the growth in [11] was 46.3%; in [12] it was 73.6%; in experiment [13] it was -10.5% (active); in experiment [14] it was 35.3%; in [15] it was 64.8%; in [16], 93.3%.
`CCN(CC)CCCC(C)Nc1c(-c2ccccc2)cnc2cc(Cl)ccc12` (stereo not drawn): the growth in experiment [1] was 35.1%; in experiment [2] it was 83.4%; in experiment [3] it was 74.1%; in experiment [4] it was 50.3%; in experiment [5] it was 59.8%; in [6], 93%. Also, the growth is 85.8% in [7]; 62.1% in experiment [17]; 48.5% in experiment [18]; 7.58% (active) in experiment [9]; 27.4% in [19]; 71.3% in [10]. For the same compound, the growth is 83.4% in [11]; 83% in experiment [20]; 89.7% in experiment [12]; 36.5% in experiment [13]; 82.4% in experiment [14]; 70.3% in experiment [15]. Moreover, the growth in [16] is 79.6%.
Turning to `O=C(C(=O)N1CCCC1)c1cn(CCCn2cc(C(=O)C(=O)N3CCCC3)c3cc(Br)ccc32)c2ccc(Br)cc12`, the growth in [1] was 107%; in experiment [2], 54%; in [3], 83.3%; in [4], 72.6%; in [5], 92.7%; in experiment [6], 55.2%. Besides, the growth in experiment [7] is 46.7%; in experiment [17], 74%; in [18], 73.6%; in experiment [9] it was 65.9%; in [19] it was 76.8%; in [10] it was 59.6%. The growth was 94.7% in experiment [11]; 5.38% (active) in [20]; 90.4% in experiment [12]; 67.9% in experiment [13]; 60% in experiment [14]; -9.76% (active) in experiment [15]. In experiment [16], the growth was 51%.
In the case of `c1ccc(-c2nnn(-c3ccccc3)n2)cc1`, the growth is 94.7% in experiment [1]; 93.2% in experiment [2]; 103% in [3]; 81.3% in experiment [4]; 147% in experiment [5]; 105% in experiment [6]. In addition, the growth was 92.9% in experiment [7]; 95.2% in experiment [17]; 91.2% in experiment [18]; 89% in [9]; 98.6% in [19]; 107% in [10]. The growth in experiment [11] was 105%; in [20], 106%; in [12] it was 106%; in experiment [13] it was 104%; in experiment [14] it was 111%; in [15], 112%. Further, the growth in [16] is 116%.
As to `CC(=O)Oc1c(Cl)c(Cl)c(Cl)c(Cl)c1Cl`, the growth was 90.1% in experiment [1]; 87.6% in experiment [2]; 94.1% in experiment [3]; 81.6% in [4]; 101% in [5]; 95.8% in [6]. The growth in [7] is 89.2%; in experiment [17], 83.2%; in experiment [18] it was 85.6%; in [9], 106%; in experiment [19] it was 73.4%; in experiment [10], 92.6%. The growth in [11] was 100%; in experiment [20], 90.3%; in [12], 91.4%; in experiment [13], 92%; in experiment [14] it was 107%; in experiment [15] it was 106%. The growth in experiment [16] is 93.4%.

The values are drawn from PubChem BioAssay (NCI).
